# The list is not random: actives were taken first. Their share in the collection is about 1.8%.
# GLP-1R agonist: qHTS of GLP-1 Receptor Agonists; Glucagon-like peptide 1 receptor (Homo sapiens), P43220; HEK293 GLP-1R CRE-luciferase, luminescence, 4-6 h; cells express a hypersensitive GLP-1R form; Potency, µM (series often up to 45.6 µM), for the others: top-dose activation, actives largely listed as activators; 380,000 compounds, 0.007% hits; AID 624172, 2012; note: % of control where 0% means no effect
# PTHR1 ag: qHTS for PTHR1 Agonists: Primary Screen; Potency, µM (highest dose often 115 µM), inactives show at the top dose activation, actives largely listed as activators; HEK293 GP2 PTHR1 cells, GloSensor cAMP luminescence, 1 h; Parathyroid hormone/parathyroid hormone-related peptide receptor (Homo sapiens), Q03431; 410,000 compounds, 0.075% hits; AID 743266, 2014; note: nearly all actives have a fitted effect of over 55% in size
#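 HEK-293-derived GP2 cells expressing PTHR1 and a GloSensor cAMP reporter, 3,000/well, plated overnight, given luciferin plus IBMX (each 0.5 mM as added) for 1 h at 37 °C, then compound for 1 h at 37 °C. Luminescence was read after 15 min at room temperature.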
# KAT2A inh: qHTS Assay for Inhibitors of GCN5L2; Histone acetyltransferase KAT2A (Homo sapiens), Q92830; GCN5L2 HAT assay, ThioGlo1 CoA-SH fluorescence; Potency, µM (doses to about 58.9 µM), for inactives: at the top dose activity change, negative = inhibition, most hits filed as inhibitors; 390,000 compounds, 0.21% hits; note: % is set by controls: 0 for no effect and ±100 for the full control effect
# Target sequence (Q92830 whole entry, looked up): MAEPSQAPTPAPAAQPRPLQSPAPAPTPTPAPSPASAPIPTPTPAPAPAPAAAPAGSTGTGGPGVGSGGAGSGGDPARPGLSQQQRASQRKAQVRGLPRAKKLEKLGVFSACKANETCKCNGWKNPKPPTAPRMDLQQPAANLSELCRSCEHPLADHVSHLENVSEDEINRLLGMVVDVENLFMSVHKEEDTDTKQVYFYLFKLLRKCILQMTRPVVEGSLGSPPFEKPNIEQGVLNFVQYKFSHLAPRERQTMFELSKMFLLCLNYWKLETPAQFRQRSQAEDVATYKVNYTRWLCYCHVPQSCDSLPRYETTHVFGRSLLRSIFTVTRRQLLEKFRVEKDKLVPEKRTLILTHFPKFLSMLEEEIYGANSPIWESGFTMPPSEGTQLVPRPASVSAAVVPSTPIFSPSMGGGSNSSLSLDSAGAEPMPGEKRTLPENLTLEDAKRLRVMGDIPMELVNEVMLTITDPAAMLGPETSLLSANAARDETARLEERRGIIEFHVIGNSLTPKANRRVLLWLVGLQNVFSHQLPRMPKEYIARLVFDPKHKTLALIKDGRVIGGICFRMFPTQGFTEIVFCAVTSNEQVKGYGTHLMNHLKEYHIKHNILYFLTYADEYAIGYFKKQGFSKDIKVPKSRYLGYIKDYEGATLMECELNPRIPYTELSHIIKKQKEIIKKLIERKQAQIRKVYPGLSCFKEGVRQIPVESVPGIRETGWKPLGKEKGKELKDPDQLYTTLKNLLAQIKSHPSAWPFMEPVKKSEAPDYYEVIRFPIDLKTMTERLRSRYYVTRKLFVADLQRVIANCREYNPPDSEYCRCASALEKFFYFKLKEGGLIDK
#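 Fluorescence readout, Ex340nm/Em540nm: ThioGlo1 (50uM final) reacts with free CoA thiol released as 20nM GCN5L2 acetylates H3(1-25) peptide (75uM) using acetyl-CoA (70uM). Compound and enzyme sat 15 min beforehand; 20 min room-temperature reaction.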
# GLP1R inv ag: qHTS of GLP-1 Receptor Inverse Agonists (Inhibition Mode); Glucagon-like peptide 1 receptor (Homo sapiens), P43220; Potency, µM (titrated, usually from 38.3 µM), for inactives: at the highest dose activity change, negative = inhibition, hits mostly inhibitors; 410,000 compounds, 1.6% hits; HEK293 GLP-1R CRE-luciferase, luminescence, 24 h; GLP-1R form is constitutively active; note: % is set by controls: 0 for no effect and ±100 for the full control effect; nearly all actives have a fitted effect of over 55% in size
#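 HEK293 cells stably co-expressing a cAMP-responsive luciferase reporter and constitutively active GLP-1R were seeded, incubated 12 h, then exposed to compounds for 24 h at 37 C. Luminescence was read 12 min after detection reagent; inverse agonists lower signal.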
# HEK293 tox: qHTS of GLP-1 Receptor Inverse Agonists: Cytotox Screen; Potency, µM (titrated, usually from 38.3 µM), for inactives: at the highest dose activity change, negative = inhibition, most hits filed as inhibitors; HEK293 cAMP-luciferase reporter cells, luminescence, 24 h; 410,000 compounds, 0.13% hits;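 note: loss of luciferase light is scored as toxicity; % is set by controls: 0 for no effect and ±100 for the full control effect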
#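 A 23 nL compound transfer followed 12 hours of cell culture at 37 deg C; exposure then lasted 24 hr. Luciferase assay detection reagent was dispensed and plates read for luminescence after a 12 min room-temperature wait.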
# RGS4 inh: Inhibitors of Regulator of G Protein Signaling (RGS) 4: qHTS; Regulator of G-protein signaling 4 (Homo sapiens), P49798; Transcreener GDP fluorescence polarization, RGS4-accelerated GTP hydrolysis; Potency, µM (top dose mostly 114 µM), without a hit: at the highest dose activity change, negative = inhibition, hits mostly inhibitors; 390,000 compounds, 0.039% hits; AID 504845, 2011; note: % is set by controls: 0 for no effect and ±100 for the full control effect; nearly all actives have a fitted effect of over 75% in size
#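 MLSMR compounds (23 nl, pin-transferred) preincubated 10 min at room temperature with a 500nM (2x) first reagent, then RGS4 at 900nM (2x) plus Transcreener GDP mix added; fluorescence polarization (620/688 nm) read before and after 90 min at 30 °C.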
# Active calls of the source: *; i = inactive; ? = inconclusive; · = no result shown; [ ] = dose if it differs, or a comment. Calls come from the whole dose curve; as a rule, active = well fitted curve in the direction sought with a large enough effect; inconclusive = small, poorly fitted or top-dose-only effect, or another doubt; inactive = no such curve, though single readings can be large; an effect the other way counts as inactive or inconclusive. Potency is the fitted concentration of half-maximal effect.
SMILES,GLP-1R agonist,PTHR1 ag,KAT2A inh,GLP1R inv ag,HEK293 tox,RGS4 inh
Cc1c(C(=O)N2CCOCC2)[nH]c2c1C(=O)CC(c1ccccc1Cl)C2 (stereo not given),0%,-14%[57.5 µM],-3%,?,5.6µM*,5%
CN1CCN(CCCNC(=O)c2ccc(CSCc3cccc(Cl)c3)o2)CC1,22%,i,0%,10µM*,-16%,-10%
Cc1cc(-n2c(C)cc(C(=O)CCl)c2C)no1,-4%,-32%,-2%,10µM*,?,-9%
Cc1ccc2c(c1)C1(C=CC(=O)C=C1)CC(=O)N2C,·,·,·,·,·,-15%
CCOc1ccc(CN2CCC(Cc3ccccc3)CC2)cc1,10%,i,-2%,-15%,-4%,-5%
Cc1cc2cc(CN(CCN(C)C)C(=S)NCc3ccco3)c(=O)[nH]c2cc1C,16%,-19%,-5%,?,-8%,-39%
CC(=O)c1cccc(NC(=O)C(=O)c2cn(CC(=O)N3CCCCC3)c3ccccc23)c1,15%,-21%,-6%,-22%[0.307 µM],15%[0.307 µM],-6%
CCCCC(NC(=O)COc1cc2c(c3oc(=O)cc(C)c13)CCC(C)(C)O2)C(=O)O (stereo not given),-2%,?,35µM*,32%,-9%,5%
Cc1onc(-c2ccccc2)c1C(=O)OCC(=O)NC(C)c1ccc(Cl)cc1 (stereo not given),5%,-34%,-2%,?,-12%,2%
CC(=O)Nc1ccc(/C(C)=N/Nc2nc(Nc3cccc4ccccc34)nc(N3CCOCC3)n2)cc1,1%,i,-6%,2.8µM*,-21%,-11%
CCCCCC(O)(c1ccccc1)C(CN1CCOCC1)c1ccccc1 (stereo not given),0%,-9%,-4%,10µM*,-27%,-3%
COc1cccc(NC(=O)CN(C)C(=O)c2ccc3c(c2)C(=O)N(CCC(C)C)C3=O)c1,4%,-35%,-8%,-16%,-16%,11%
CCCOc1ccc2c(c1)C(=NN=C(N)N)c1cc(OCCC)ccc1-2,5%,i,-17%,1.8µM*,?,-4%
Cn1c(-c2ccccc2O)cc2ccccc21,1%,-21%,-4%,10µM*,-9%,-24%
C/C=C/c1ccc(O)c(OC)c1,9%,-11%,-9%,12%,6%,9%
C/C=C(/C)C(=O)O[C@@H]1c2c(ccc3ccc(=O)oc23)O[C@@H]1C(C)(C)OC(=O)/C(C)=C\C,-1%,-29%,-15%,13µM*,5%,-24%
O=C(Cc1ccccc1)Nc1cccc(NC(=O)c2cccs2)c1,12%,i,4%,13µM*,15%,-2%[11.4 µM]
COc1ccc(CC(=O)N2CC3(C)CC2CC(C)(C)C3)cc1 (stereo not given),1%,-3%[57.5 µM],-6%,11µM*,-12%,-25%
COc1ccc(C(C(=O)Nc2ccc(F)cc2)N2CCN(C(=O)c3ccco3)CC2)cc1 (stereo not given),·,-21%,·,3%,-9%,·
CCOc1ccccc1NC(=O)N1CCc2c(sc3c2CCCC3)C1c1ccccc1 (stereo not given),·,i,-5%,?,9%,-2%
Cc1c(C(=O)Nc2cccc(N(C)S(C)(=O)=O)c2)cccc1[N+](=O)[O-],-5%,-15%,-11%,6%,4%,-3%
CC(C)NC(=O)NC(=O)COc1ncnc2sccc12,-6%,-5%[57.5 µM],0%,-4%,1%,-25%[56.9 µM]
CC1(C)CCC[C@@](C)([C@H]2CC[C@]3(C)[C@@H]2[C@H](O)C[C@@H]2[C@@]4(C)CC[C@H](O)C(C)(C)[C@@H]4CC[C@]23C)O1,·,·,-9%,·,·,·
CN1CCN(c2ccc(-c3cccc(NC(=O)COc4ccccc4)c3)nn2)CC1,-3%,-11%,0%,11µM*,-10%,-1%
COc1ccc(Nc2cc(C(=O)NC3CCCC3)c3ccccc3n2)c(OC)c1,13%,-38%,-1%,9%,69%,-9%
SMILES,GLP-1R agonist,PTHR1 ag,KAT2A inh,GLP1R inv ag,HEK293 tox,RGS4 inh
O=C(Nc1ccc(Cl)cn1)c1ccc(COc2ccccc2Br)o1,14%,-15%,-9%,?,16%,-23%
CN1c2ccccc2C(O)=C(C(=S)Nc2ccc(F)c(Cl)c2)S1(=O)=O,-26%,-40%,-7%,10µM*,11%,-33%
CC(CNC(=O)Cn1ccc2cc(S(=O)(=O)N3CCCCCC3)ccc21)c1ccccc1 (stereo not given),·,i,-14%,11µM*,-8%,-16%
Cc1ccc(C(=O)N(Cc2ccccc2)C(C)(C)C)cc1C,0%,i,-2%,7.1µM*,-2%,-23%
CSc1ccc(CC(=O)N2CCC(n3nccc3NC(=O)C3CC3)CC2)cc1,14%,i,1%,1%,1%,6%
COCOCCn1cc(CN2CCS(=O)(=O)N(Cc3ccc(-c4ccc(Cl)c(Cl)c4)cc3)C(C)C2=O)nn1 (stereo not given),0%,-82%,·,11µM*,-26%,·
COc1ccccc1C(=O)Nc1nnc(-c2ccc3c(c2)CCCC3)o1,-3%,-28%,-14%,?,11µM*,-15%
CCOC(=O)/C=C1/SCC(=O)N1Cc1ccc(Br)cc1,11%,-9%,·,5.6µM*,-8%,-5%
Cc1ccc2c(c1)c(N=NC(N)=S)c(O)n2Cc1ccccc1,8%,i,-4%,-4%,?,-4%
CCN(c1ccccc1)S(=O)(=O)c1ccc(N2CCN(c3ccc(OC)cc3)CC2)nc1,2%,-15%,-2%,-10%,2%,-13%
Cc1c(Cl)cccc1NC(=S)Nc1ccccn1,6%,i,-2%,-9%,-23%,5%
